From PubChem BioAssay (Tox21)
Records with an inconclusive call do not appear. Active and inactive are the calls of the source. Calls come from the whole dose curve; as a rule, active = well fitted curve in the direction sought with a large enough effect in the repeat runs; inconclusive = weak or mixed curves; inactive = no such curve, though single readings can be large; an effect the other way counts as inactive or inconclusive.

Key:
[1] = A CellTox Green Cytotoxicity Assay to monitor cytotoxicity in HEK293 cells - 32 hour (AID 1224881); note: nearly all actives have a fitted effect of over 40% in size; note: potency is the fitted concentration of half-maximal effect
Procedure, shortened: (§1)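 HEK293 cells premixed with CellTox Green dye were seeded at 600 cells/well and left 5 h at 37 C/5% CO2 before pin transfer of 23 nL compound in DMSO. Fluorescence from dye bound to dead-cell DNA was read during 40 h treatment.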

[2] = A CellTox Green Cytotoxicity Assay to monitor cytotoxicity in HepG2 cells - 0 hour (AID 1224882); note: nearly all actives have a fitted effect of over 35% in size
Procedure, shortened: (§2)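 HepG2 cells were seeded together with the CellTox Green dye at 600 cells/well, left 5 h at 37 C/5% CO2, then given compounds in DMSO. Fluorescence from dye bound to dead-cell DNA was read repeatedly over 40 h of treatment at 37 C.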

[3] = A CellTox Green Cytotoxicity Assay to monitor cytotoxicity in HEK293 cells - 8 hour (AID 1224884); note: nearly all actives have a fitted effect of over 35% in size; note: potency is the fitted concentration of half-maximal effect
Procedure, shortened: as §1

[4] = qHTS RealTime-Glo MT Cell Viability Assay in HepG2 cells - 16 hour (AID 1224885); note: nearly all actives have a fitted effect of over 50% in size
Procedure, shortened: (§3)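 Tox21 10K library screened in qHTS format on HepG2 cells carrying RealTime-Glo reagents. Compounds were added after a 5 h preincubation, and the luminescent signal from continuous culture was measured repeatedly during 40 h treatment.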

[5] = qHTS RealTime-Glo MT Cell Viability Assay in HEK293 cells - 24 hour (AID 1224886); note: nearly all actives have a fitted effect of over 50% in size; note: potency is the fitted concentration of half-maximal effect
Procedure, shortened: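 Luminescence generated by NanoLuc from substrate produced by living HEK293 cells served as the viability signal. Each value reflects the reading at its stated time point during continuous 40 h compound exposure at 37 C.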

[6] = qHTS RealTime-Glo MT Cell Viability Assay in HEK293 cells - 8 hour (AID 1224887); note: nearly all actives have a fitted effect of over 50% in size; note: potency is the fitted concentration of half-maximal effect
Procedure, shortened: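 HEK293 cells mixed with RealTime-Glo reagents (NanoLuc plus cell-permeant prosubstrate) at 600 cells/well, preincubated 5 h at 37 C/5% CO2, then given 23 nL compound in DMSO. Nonlytic luminescence from viable cells was read at 0, 8, 16, 24, 32 and 40 h.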

[7] = A CellTox Green Cytotoxicity Assay to monitor cytotoxicity in HEK293 cells - 16 hour (AID 1224888); note: nearly all actives have a fitted effect of over 35% in size; note: potency is the fitted concentration of half-maximal effect
Procedure, shortened: as §1

[8] = qHTS RealTime-Glo MT Cell Viability Assay in HepG2 cells - 0 hour (AID 1224889); note: nearly all actives have a fitted effect of over 50% in size
Procedure, shortened: as §3

[9] = A CellTox Green Cytotoxicity Assay to monitor cytotoxicity in HepG2 cells - 8 hour (AID 1224890); note: nearly all actives have a fitted effect of over 45% in size
Procedure, shortened: as §2

[10] = A CellTox Green Cytotoxicity Assay to monitor cytotoxicity in HepG2 cells - 32 hour (AID 1224883); note: nearly all actives have a fitted effect of over 50% in size; note: potency is the fitted concentration of half-maximal effect
Procedure, shortened: as §2

Measured: Potency

Cc1cc(C)nc(Nc2ccccc2)n1
not listed: [10]
inactive: all other assays above

CC(C)(C)NCC(O)c1cc(Cl)c(N)c(Cl)c1 (centres undefined)
not listed: [3]
inactive: all other assays above

CC(C=O)Cc1ccc2c(c1)OCO2 (centres undefined)
not listed: [10]
inactive: all other assays above

Cc1nnc2n1-c1sc(CCC(=O)N3CCOCC3)cc1C(c1ccccc1Cl)=NC2
not listed: [10]
inactive: all other assays above

CCOP(=O)(N=C1SCCS1)OCC
not listed: [3] | [8]
inactive: all other assays above

O=[N+]([O-])c1cccc2cccnc12
not listed: [10]
inactive: all other assays above

CCS(=O)(=O)C(C)(C)S(=O)(=O)CC
not listed: [10]
inactive: all other assays above

CC(=O)[C@H]1CC[C@H]2[C@@H]3CC[C@H]4C[C@H](O)CC[C@]4(C)[C@H]3C(=O)C[C@]12C
not listed: [10]
inactive: all other assays above

O=C(CCN1CC1)OCC(CO)(COC(=O)CCN1CC1)COC(=O)CCN1CC1
not listed: [10]
inactive: all other assays above

COP(=S)(OC)Oc1ccc(S(N)(=O)=O)cc1
not listed: [3] | [4] | [8]
inactive: all other assays above

O=C(N[C@H]1CN2CCC1CC2)c1cc2ccoc2cn1
not listed: [10]
inactive: all other assays above

N#CC(O)c1ccccc1 (centres undefined)
not listed: [10]
inactive: all other assays above

CCCCc1ccc(O)cc1
active: [10] 21.8 µM | [5] 19.5 µM
not listed: [4] | [6]
inactive: all other assays above

COC(=O)C(C)Oc1ccc(Oc2ccc(Cl)cc2Cl)cc1 (centres undefined)
not listed: [10]
inactive: all other assays above

O=NN1CCN(N=O)CC1
not listed: [10]
inactive: all other assays above

COc1cccc(C(=O)NN(C(=O)c2cc(C)cc(C)c2)C(C)(C)C)c1C
not listed: [10]
inactive: all other assays above

CC(C(O)c1ccccc1)N(C)C/C=C/c1ccccc1 (centres undefined)
not listed: [10]
inactive: all other assays above

NC(=S)C(N)=S
not listed: [1] | [8]
inactive: all other assays above

Fc1ccc(C2(Cn3cncn3)OC2c2ccccc2Cl)cc1 (centres undefined)
active: [5] 43.6 µM
not listed: [6] | [10]
inactive: all other assays above

CSc1ccc(C(=O)C(C)(C)N2CCOCC2)cc1
not listed: [4] | [10]
inactive: all other assays above

CC1(C)C(=O)NC(=O)NC1=O
active: [3] 49 µM
not listed: [1] | [7]
inactive: all other assays above

ClC(Cl)C(Cl)Cl
not listed: [4] | [10]
inactive: all other assays above

OC(c1ccc(F)cc1)(c1cncnc1)c1ccccc1Cl (centres undefined)
not listed: [1]
inactive: all other assays above

CCC/C(=N\OCC)C1=C(O)CC(CC(C)SCC)CC1=O (centres undefined)
not listed: [5] | [10]
inactive: all other assays above

CC(CC(C#N)(c1ccccc1)c1ccccc1)N(C)C (centres undefined)
not listed: [4] | [5] | [10]
inactive: all other assays above

CNC(=O)Oc1c(C(C)(C)C)cc(C)cc1C(C)(C)C
not listed: [1] | [10]
inactive: all other assays above

CCSC(=O)N(CC)C1CCCCC1
not listed: [1] | [10]
inactive: all other assays above

CNC(=O)Oc1ccc(N(C)C)c(C)c1
not listed: [4] | [10]
inactive: all other assays above

CCc1cc2c(s1)-n1c(C)nnc1CN=C2c1ccccc1Cl
inactive: [2] | [10] | [5] | [6] | [8] | [9]

Cc1ccccc1CO[C@@H]1C[C@@]2(C(C)C)CC[C@]1(C)O2
not listed: [1] | [5] | [10]
inactive: all other assays above

CCOC(=O)NC(=S)Nc1ccccc1NC(=S)NC(=O)OCC
not listed: [5] | [10]
inactive: all other assays above

CSc1nc(N=[N+]=[N-])nc(NC(C)C)n1
inactive: [1] | [2] | [3] | [7] | [8] | [9]

OCCSCSCCO
not listed: [8] | [10]
inactive: all other assays above

O=C(Cc1ccccc1)OCc1ccccc1
not listed: [1] | [10]
inactive: all other assays above

CC(C)CC(N(C)C)C1(c2ccc(Cl)cc2)CCC1 (centres undefined)
inactive: [2] | [4] | [5] | [8] | [9]
active: [1] 23.9 µM | [7] 21.3 µM

CC(=O)Nc1cc([As](=O)(O)O)ccc1O
not listed: [4] | [10]
inactive: all other assays above

[As]#[In]
not listed: [5] | [10]
inactive: all other assays above

C=CCC1=C(C)[C@@H](OC(=O)[C@@H]2[C@@H](C=C(C)C)C2(C)C)CC1=O
active: [10] 49 µM | [5] 12.3 µM | [6] 6.92 µM
inactive: [2] | [3] | [7] | [9]

C[N+](C)=CCl
not listed: [8] | [10]
inactive: all other assays above

CC(C1CC1)C(O)(Cn1cncn1)c1ccc(Cl)cc1 (centres undefined)
inactive: [1] | [2] | [3] | [6] | [7] | [9]

CCOP(=S)(Oc1cnc(C(C)(C)C)nc1)OC(C)C (centres undefined)
not listed: [1]
inactive: all other assays above

CCN(CC)CCOC(=O)C(C)(c1ccccc1)c1ccccc1
not listed: [2] | [10]
inactive: all other assays above

c1ccc(N2CCNCC2)cc1
not listed: [2] | [8]
inactive: all other assays above

CC1COC2(c3ccccc3Cl)c3cc(Cl)ccc3NC(=O)CN12 (centres undefined)
not listed: [5] | [8] | [10]
inactive: all other assays above

CN1CCC(O)(c2ccc(F)cc2)C(C(=O)c2ccc(F)cc2)C1 (centres undefined)
inactive: [3] | [4] | [5] | [6] | [7] | [8]

[Cl][Sn]([Cl])([Cl])[Cl]
inactive: [2] | [3] | [4] | [6] | [8] | [9]

CCCCOC(=O)c1ccccc1N
inactive: [2] | [3] | [5] | [6] | [8] | [9]

CC1(C(=O)Nc2ccc(O)c(Cl)c2Cl)CCCCC1
inactive: [2] | [3] | [4] | [7] | [8]

CN1C(=S)CN=C(c2ccccc2)c2cc(Cl)ccc21
inactive: [2] | [10] | [4] | [5] | [6] | [9]

COc1cccc2c1cc([N+](=O)[O-])c1c(C(=O)O)cc3c(c12)OCO3
active: [5] 3.09 µM
not listed: [4] | [8] | [10]
inactive: all other assays above

Cc1ncc(CNC(=O)N(CCCl)N=O)c(N)n1
not listed: [8] | [10]
inactive: all other assays above

COc1ccc(C(=O)N2CCCC2=O)cc1
not listed: [4] | [8] | [10]
inactive: all other assays above

CCCCc1c(C)nc(NCC)[nH]c1=O
active: [6] 21.9 µM
not listed: [5] | [10]
inactive: all other assays above

C#C[C@]1(O)C=C[C@H]2[C@@H]3CCC4=CC(=O)CC[C@@H]4[C@H]3CC[C@@]21CC
not listed: [5] | [10]
inactive: all other assays above

COc1ncc(F)c2nc(S(=O)(=O)Nc3c(F)cccc3F)nn12
active: [1] 13.9 µM
inactive: [2] | [4] | [5] | [6] | [8]
